# In PubChem BioAssay (NCATS):
# Experiment: High-throughput drug toxicity screening in the BPDCN cell line Gen2.2 (AID 1224824);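 also: cells exposed to compounds for 48 h before reading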
# Conditions: Gen2.2 BPDCN cells; at 45.8 µM (top of the series)
# In short: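 Gen2.2, 500 cells/well, phenol red-free RPMI/10% FBS/Pen-Strep; 48 h cpd, 37 °C/5% CO2; CTG lum, 15 min RT. Norm: DMSO = 100%, bortezomib 9.2 uM final = 0%.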
row,Structure (SMILES),"cell viability, % of control (lower = more cytotoxic) [%]"
1,CC(=O)OCC1=C(C(=O)O)N2C(=O)[C@@H](N)[C@@H]2SC1,68.5
2,CN[C@@H]1Cc2cccc3[nH]c(=O)n(c23)C1,231
3,COc1ccc2c(c1)[C@]13CCCCC1C(C2)N(C)CC3 (stereo not given in full),61.8
4,C[C@H]([C@H](O)CCC(C)(C)O)[C@H]1CC[C@@]2(O)C3=CC(=O)[C@@H]4C[C@@H](O)[C@@H](O)C[C@]4(C)[C@@H]3CC[C@]12C,127
5,COC(=O)[C@@H](N)CCCN=C(N)N[N+](=O)[O-],113
6,C[C@@H]1CC[C@@]2(OC1)O[C@H]1C[C@H]3[C@@H]4CC=C5C[C@@H](O[C@@H]6O[C@H](CO)[C@@H](O[C@@H]7O[C@@H](C)[C@H](O)[C@@H](O)[C@@H]7O)[C@H](O)[C@@H]6O[C@@H]6O[C@@H](C)[C@H](O)[C@@H](O)[C@@H]6O)CC[C@]5(C)[C@@H]4CC[C@]3(C)[C@@H]1[C@H]2C,10.6
7,C[C@]12Cc3cn[nH]c3C[C@@H]1CC[C@@H]1[C@H]2CC[C@@]2(C)[C@H]1CC[C@]2(C)O,133
8,C[C@@H]1CC[C@H]2[C@@H](C)C(=O)O[C@@H]3O[C@@]4(C)CC[C@H]1[C@]32OO4,95.1
9,COC[C@H]1OC(=O)c2coc3c2[C@@]1(C)C1=C(C3=O)[C@@H]2CC[C@H](O)[C@@]2(C)C[C@@H]1OC(C)=O,5.55
10,C[C@]12CC[C@@H]3[C@@H](CCC4=CC(=O)CC[C@@H]43)[C@@H]1CC[C@@H]2OC(=O)CCc1ccccc1,119
11,COc1cc([C@@H]2c3cc4c(cc3[C@@H](O)C3COC(=O)C32)OCO4)cc(OC)c1O (stereo not given in full),6.47
12,O=c1cccc2n1CC1CNC[C@H]2C1,51.5
13,C[C@@H]1O[C@@H](O[C@@H]2C=C3CC[C@@H]4[C@@H](CC[C@]5(C)[C@H](c6ccc(=O)oc6)CC[C@@]45O)[C@@]3(C)CC2)[C@H](O)[C@H](O)[C@H]1O,16.6
14,CC(C)(O)C=CC(=O)[C@](C)(O)[C@H]1[C@H](O)C[C@]2(C)[C@@H]3CC=C4[C@@H](C=C(O)C(=O)C4(C)C)[C@]3(C)C(=O)C[C@@]12C,4.04
15,Cc1ccccc1-n1c(Cn2ncc3c(N)ncnc32)nc2cccc(C)c2c1=O,28.1
16,Cc1[nH]nc2ccc(-c3cncc(OC[C@@H](N)Cc4c[nH]c5ccccc45)c3)cc12,1.9
17,Clc1ccccc1C(c1ccccc1)(c1ccccc1)n1cccn1,108
18,C#C[C@]1(O)C=C[C@@H]2[C@@H]3CCC4=CC(=O)CC[C@@H]4[C@H]3CC[C@@]21CC,62.7
19,CN(C)[C@@H]1C(=O)C(C(N)=O)=C(O)[C@@]2(O)C(=O)C3=C(O)c4c(O)cccc4[C@@](C)(O)[C@H]3[C@H](O)[C@@H]12,109
20,C[C@]12CC[C@H]3[C@@H](CCC4=CC(=O)CC[C@@]43C)[C@H]1CC[C@H]2OC(=O)CCC1CCCC1,94

row,Structure (SMILES),"cell viability, % of control (lower = more cytotoxic) [%]"
1,CC(=Cc1csc(C)n1)[C@@H]1C[C@H]2O[C@]2(C)CCC[C@H](C)[C@@H](O)[C@@H](C)C(=O)C(C)(C)[C@@H](O)CC(=O)O1,50.2
2,COCC1(CO)C(=O)C2CCN1CC2 (stereo not given),4.6
3,O=C(N[C@H]1CN2CCC1CC2)c1ccc(Cl)cc1,126
4,C[C@@H]1[C@H](O)[C@@H](C)C=CC=CCCC=CC=CC=CC=C[C@H](O[C@H]2O[C@@H](C)[C@H](O)[C@@H](N)[C@@H]2O)CC2O[C@](O)(C[C@@H](O)[C@H](O)CC[C@@H](O)C[C@@H](O)C[C@@H](O)CC(=O)O[C@H]1C)C[C@H](O)[C@H]2C(=O)O,152
5,CCOP(=O)(OCC)C(C)NC(=O)N(CCCl)N=O (stereo not given),109
6,CCC(=O)OC1CCC2C3CCC4=CC(=O)CC[C@@]4(C)C3CC[C@]12C (stereo not given in full),223
7,CC[C@@]1(O)C(=O)OCc2c1cc1n(c2=O)Cc2cc3ccccc3nc2-1,4.89
8,CC1=C(O)C(=O)C=C2C1=CC=C1[C@@]2(C)CC[C@@]2(C)[C@@H]3C[C@](C)(C(=O)O)CC[C@]3(C)CC[C@]12C,12.3
9,CC(C)(C)[C@]1(O)C[C@@H]2OC(=O)C[C@@]23C(=O)O[C@@H]2OC(=O)[C@H](O)C213 (stereo not given in full),106
10,O=C(Nc1ccncc1)C(=O)c1cn(Cc2ccc(Cl)cc2)c2ccccc12,73.9
11,O=[N+]([O-])c1ncc[nH]1,102
12,COc1cc2cc(c1Cl)N(C)C(=O)C[C@H](OC(=O)C(C)C)[C@]1(C)O[C@H]1[C@H](C)[C@@H]1C[C@@](O)(NC(=O)O1)[C@H](OC)C=CC=C(C)C2,10.1
13,CC(=Cc1csc(C)n1)[C@@H]1C[C@H]2O[C@@H]2CCC[C@H](C)[C@@H](O)[C@@H](C)C(=O)C(C)(C)[C@@H](O)CC(=O)O1,50.1
14,CC(=O)O[C@@]12CO[C@H]1C[C@H](O)[C@@]1(C)C(=O)[C@H](O)C3=C(C)[C@@H](O)C[C@@](O)([C@@H](OC(=O)c4ccccc4)[C@@H]21)C3(C)C,42
15,CC(C)[C@]12O[C@@H]1[C@@H]1O[C@]13[C@]1(O[C@H]1C[C@@H]1C4=C(CC[C@@]13C)C(=O)OC4)[C@H]2O,4.5
16,C[C@H]1CCCC=CC2C[C@H](O)C[C@@H]2[C@H](O)C=CC(=O)O1 (stereo not given in full),4.51
17,COC1=C[C@@H]2[C@@H]3Cc4ccc(OC)c(O)c4[C@]2(CCN3C)CC1=O,69.4
18,COc1cccc2c1[C@]13CCN(CC4CC4)[C@H](C2)[C@]1(OC)CCC(=O)C3,99.3
19,C[C@]12CC[C@H](O)CC1=CC[C@H]1[C@H]3CCC(=O)[C@@]3(C)CC[C@@H]12,136
20,O=c1[nH]c2ccc(Cl)cc2c(N[C@@H]2CN3CCC2CC3)c1-c1nc2ccccc2[nH]1,2.72
